According to ChEMBL document CHEMBL1157539, “Thousands of chemical starting points for antimalarial lead identification” (Nature, 2010):

These compounds were tested on Plasmodium falciparum (assay: GSK_TCMDC: Inhibition of Plasmodium falciparum 3D7 in whole red blood cells, using parasite LDH activity as an index of growth. Test compounds present at 2uM).
Assay type: functional

Going from Cl.O=C(N[C@@H](Cc1ccccc1)[C@H](O)CNC1CCc2ccccc2C1)c1cc(C2CCCC2)cc(N2CCCC2=O)c1 (stereo not given in full) to COc1cccc(CNC[C@@H](O)[C@H](Cc2ccccc2)NC(=O)c2cc(NC(C)C)cc(N3CCCCS3(=O)=O)c2)c1.O=CO, the Inhibition falls from 99% to 89%.

Compared with COc1ccc(Oc2ccc(-c3c(O)cc(C)nc3C)cc2)cc1, COc1ccc(Nc2nc(NC3CCN(C)CC3)cc(-c3ccc(OC)cc3)n2)cc1 is higher in Inhibition: 93% for the first, 100% for the second.

First: N#Cc1cccc(CN2CCCN(Cc3cccc(C(=O)Nc4ccc(Cl)cc4)c3)CC2)c1.O=C(O)C(F)(F)F
Second: CC(C)CCN1CCCN(Cc2cccc(NC(=O)c3ccc(Cl)c(Cl)c3)c2)CC1.O=C(O)C(F)(F)F
The Inhibition of the first is lower: 82% for the first, 92% for the second.

Compared with FC(F)(F)c1cccc(CNCCCCCNCc2ccc(Cl)cc2)c1, Cl.OC(CNCCCCCCNCC(O)c1ccc(Cl)c(Cl)c1)c1ccc(Cl)c(Cl)c1 (stereo not given) is lower in Inhibition: 91% for the first, 90% for the second.

Going from CN(C(=O)/C=C/c1ccccc1F)C1CCN(CCCCCNC(=O)/C=C/c2ccc(Cl)c(Cl)c2)CC1 to C=CCc1ccc(C2CCN(CCCCNC(=O)c3ccc(NC(=O)c4ccc(Cl)cc4)cc3)CC2)cc1, the Inhibition rises from 89% to 100%.

Going from Cc1ccc2oc3cc(-c4nnn[nH]4)ccc3c(=O)c2c1 to Cl.Cn1c(=O)n(C)c2cc(CNCCNc3ccnc4cc(Cl)ccc34)ccc21, the Inhibition rises from 97% to 100%.

Compared with CCCNC(=O)Nc1ccc(N(C)c2ccnc(NC3CC3)n2)cc1, CC(=O)Oc1cc(C(=O)Nc2ccc(Cl)cc2)cc2ccccc12 is lower in Inhibition: 100% for the first, 88% for the second.

First: CCN(CC)S(=O)(=O)c1ccc(CCOCCCCCNCC(O)c2cc(Cl)c(N)c(Cl)c2)s1.O=C(O)/C=C/C(=O)O (stereo not given)
Second: CCCCCCCN1CC[C@@H](CCCc2ccnc3ccc(OC)cc23)[C@@H](CNC)C1.O=C(O)C(=O)O
The Inhibition of the first is lower: 96% for the first, 100% for the second.

Compared with CC(C)(C)c1ccc(CN2CCC(NC(=O)c3ccc(-c4cccc(C(F)(F)F)c4)s3)CC2)cc1.O=C(O)C(F)(F)F, Cc1cccc2nc(-c3ccc(-c4ccc(CN5CCCCC5)cc4)s3)[nH]c12.O=C(O)C(F)(F)F is lower in Inhibition: 100% for the first, 99% for the second.

First: O=C(Cc1ccc([N+](=O)[O-])cc1)N1CCc2cc3nccc(N4CCN5CCC[C@@H]5C4)c3cc21
Second: Cc1ccc(Nc2nc(N/N=C/c3cc4c(cc3Br)OCO4)nc(Nc3ccc([N+](=O)[O-])cc3)n2)cc1C
The Inhibition of the first is lower: 95% for the first, 100% for the second.

Going from CSCCCN1CCC(O)(c2ccc3oc(C(=O)Nc4ccc5sc(C)nc5c4)cc3c2)CC1 to CCc1sc(-c2ccc(C(C)(C)C)cc2)nc1C(=O)NCCCN1CCCC1=O, the Inhibition falls from 100% to 84%.

Going from COc1cc2nc(N3CCC(CNC(=O)c4ccc(OC(F)(F)F)cc4)CC3)nc(N)c2cc1OC.O=C(O)C(F)(F)F to COc1ccc(Oc2ccc(Nc3ccnc4ccc(C(F)(F)F)cc34)cc2)cc1OC.Cl, the Inhibition falls from 100% to 90%.

CC(=O)Nc1nc(C(=O)Nc2ccc(-c3ccc(-c4nc5ccccc5[nH]4)cc3)cc2)cs1 and CCOc1cc(C(=O)NCCN(CC)c2cccc(C)c2)ccc1-c1nc2cc(Cl)ccc2[nH]1 are the same in Inhibition: 100% for the first, 100% for the second.

Compared with CCCCCCSc1nnc(COc2cccc3ccccc23)n1-c1ccc(OC)cc1, CCCCOc1ccc(-n2c(Nc3ccccc3)nc3cc(S(N)(=O)=O)ccc32)cc1 is lower in Inhibition: 99% for the first, 90% for the second.

Going from Cc1ccc(S(=O)(=O)c2nc(S(=O)(=O)c3ccccc3)sc2NCC2CCCO2)cc1 (stereo not given) to CCCc1ccc(S(=O)(=O)Nc2ccc3c(c2)CCC3)cc1, the Inhibition rises from 88% to 96%.

Going from CCN1CCC(N(Cc2ccc(-c3ccc(Cl)cc3)cc2)C(=O)Cn2c(CCc3cccc(F)c3F)cc(=O)c3ccccc32)CC1.O=C(O)C(O)C(O)C(=O)O to CN(C)CCCN(C)C(=O)c1cc2cc(-c3ccccc3)ccc2n1S(=O)(=O)c1ccccc1.Cl, the Inhibition falls from 99% to 98%.

Compared with Cc1ccccc1OCC(O)CNC1CCC(NCC(O)COc2ccccc2C)CC1 (stereo not given), Clc1ccccc1OCc1ccccn1 is lower in Inhibition: 98% for the first, 85% for the second.

First: Cl.O=c1ccc2ncc(Cl)c3c2n1CC3CN1CCC(NCc2cc3c(cn2)OCCO3)CC1 (stereo not given)
Second: CC(C)N1CCN(C(CN2CCN(CCCOc3cccc(F)c3)CC2)c2ccc(F)cc2)CC1.Cl (stereo not given)
The Inhibition of the first is higher: 96% for the first, 92% for the second.

Going from CS(=O)(=O)c1ccc(-c2cncc(Nc3cccc([N+](=O)[O-])c3)c2)cc1 to Cc1cccc(C(=O)NC(NC(=S)Nc2ccc([N+](=O)[O-])cc2)C(Cl)(Cl)Cl)c1 (stereo not given), the Inhibition falls from 97% to 96%.

Compared with C=C1C(C(=O)OCC)=CN(CC)c2cc(O[C@H]3CCN(C(=O)OC(C)(C)C)C3)ccc21, COc1cc2nc(NCCc3ccccc3)nc(NCc3ccc(C#N)cc3)c2cc1OC is higher in Inhibition: 98% for the first, 100% for the second.
